74 compounds from PubChem BioAssay AID1251 (SRMLSC, 2008) can be followed below.

This experiment in a line: antivirals against arbovirus infection, primary screen, cell-based, full library, 10K replicate subset (AID 1251).
The mark [1] stands for this setting: arbovirus infection cell-based antiviral screen, at 10 µM, stronger effect = higher value.

Where “and” joins values, the source holds several entries; their conditions need not be identical. Equal entries are not always repeated. The whole screen tested about 200,000 compounds, of which about 720 (0.36%) were called active. No stated cut-off is given here; in the data, active means inhibition above about 30%; inactive means the rest, inconclusive results apart. The list comes from a sample in which actives are over-represented; it also holds similar structures and randomly drawn compounds.

The inhibition is the relative decrease from the control value, in per cent. In the case of `O=C(CN(CC1CCCO1)C(=O)CNS(=O)(=O)c1ccc(F)cc1)NCc1ccco1` (stereo not given), the inhibition under setting [1] is 2.42% (inactive).
Take `CCc1ccc(/C=C2\SC(N3CCOCC3)=NC2=O)cc1`: the inhibition under setting [1] was -6.68% (inactive).
As to `CCOc1cc(NC(=S)NCCCN(C)C)c(OCC)cc1NC(=O)C1CC1`, the inhibition under setting [1] is 5.58% (inactive).
Turning to `CCN(C(=O)COC(=O)c1cc(S(=O)(=O)N2CCc3ccccc32)ccc1OC)C1CCS(=O)(=O)C1` (stereo not given), the inhibition under setting [1] is 7.54% (inactive).
On the same count and under the same terms, the result for `O=c1c2c(ncn1Cc1ccccc1)nc1n2CCC1` reads -1.22% (inactive); that for `COc1ccc(/C=N/NC(=O)C(C)N(c2ccc(OC)cc2)S(C)(=O)=O)cc1` (stereo not given), -1.77% (inactive).
As for `COc1ccc(N2C(=O)C(CC(=O)Nc3ccccc3)N(Cc3ccc(OC)c(OC)c3)C2=O)cc1` (stereo not given), the inhibition under setting [1] is 0.98% (inactive).
On to `N#Cc1ccc(C(=O)Nc2nc(-c3cccs3)c(C(=O)C(F)(F)F)s2)cc1`, for which, under setting [1], the inhibition was 2.83% (inactive).
Take `CN(C)CCCNC(=O)/C=C/c1ccc(OCc2c(F)cccc2Cl)cc1`: the inhibition under setting [1] was -27.3% (inactive).
For `CCn1c(Cc2ccccc2)nnc1SCc1nc2ccccc2c(=O)[nH]1`, the inhibition under setting [1] was 5.28% (inactive).
For the compound `COc1ccccc1N1CCN(Cc2ccc(OC)c3ccccc23)CC1`, the inhibition under setting [1] is 31.9% (active).
Regarding `CCN(CC)CCNC(=O)c1ccc(NC(=O)c2c(F)cccc2Cl)cc1`, under setting [1], the inhibition was -4.69% (inactive).
Take `COC(=O)c1ccc(NC(=O)c2cc(Cl)ccc2OC)cc1`: under setting [1], the inhibition is -17.6% (inactive).
`COc1ccccc1C(=O)Nn1c(-c2cccs2)nc2ccccc2c1=O`: under setting [1], the inhibition was -3.21% (inactive).
Consider `COc1cccc(-n2c(SCC(=O)c3c[nH]c4ccccc34)nc3ccccc3c2=O)c1`, for which the inhibition under setting [1] is 5.13% (inactive).
As for `Cc1ccc(C(=O)N/C(=C\c2ccco2)C(=O)N2CCSCC2)cc1C`, under setting [1], the inhibition is 4.17% (inactive).
In the case of `Cc1ccc(N2C(=O)C(CC(=O)Nc3cccc(F)c3)N(CCc3ccncc3)C2=O)cc1` (stereo not given), the inhibition under setting [1] was 7.79% (inactive).
As for `CCn1c(CSCc2c(Cl)cccc2Cl)n[nH]c1=S`, the inhibition under setting [1] is 10.9% (inactive).
Consider `CC(=O)N1CCN(S(=O)(=O)c2c(F)cc(F)c(Cl)c2F)CC1`, for which, under setting [1], the inhibition is 6.03% (inactive).
For `CCOC(=O)C(=Cc1ccccc1OC)C(=O)OCC`, the inhibition under setting [1] is 1.92% (inactive).
For `COc1ccc(CCNC(=O)/C(C#N)=C2\N=C(NC(=O)c3cccs3)c3ccccc32)cc1`, the inhibition under setting [1] is 1.79% (inactive).
Consider `CCCCCOc1ccc(CSC2=NCCN2)cc1[N+](=O)[O-]`, for which the inhibition under setting [1] was -7.5% (inactive).
With `CCC(C)NCCOCCOc1ccc(Br)cc1C` (stereo not given), under setting [1], the inhibition was -28.9% (inactive).
On the same count and under the same terms, the value for `C/C(=N\N=C(N)N)c1ccc(Cl)cc1` was -24.2% (inactive); that for `Cc1cc2ccccc2n1CCC(=O)O` was 4.57% (inactive); that for `CC(C)(C)C(=O)NCCCNc1ccc([N+](=O)[O-])cc1` was 1.95% (inactive).
Take `CCSc1nnc(NC(=O)c2ccc(C)cc2)s1`: the inhibition under setting [1] is 33.2% (active).
In the case of `CCCCSc1[nH]c(=O)c(C(=O)OCC)cc1C#N`, the inhibition under setting [1] was 39.8% (active).
Still for that read-out and setting: the value for `COc1ccc2c(c1)CCC/C2=N\OC(=O)c1ccccc1F` was -1.6% (inactive).
`COc1cc(OC)cc(C(=O)OCC(=O)Nc2sccc2C(N)=O)c1`: under setting [1], the inhibition is 4.53% (inactive).
In the case of `COc1ccc(CCCc2nnc(SCc3nc4ccccc4c(=O)[nH]3)n2C)cc1`, the inhibition under setting [1] was 31.9% (active).
On to `O=C(Nc1ccn(Cc2ccccc2)n1)c1n[nH]c([N+](=O)[O-])c1Cl`, for which the inhibition under setting [1] was 50.2% (active).
For `CCOC(=O)N1CCN(C(=O)Cn2cnc3ccccc3c2=O)CC1`, the inhibition under setting [1] is 4.88% (inactive).
Still for that read-out and setting: the value for `COc1ccc(CCn2ccc(O)c(Cc3ccc(Cl)cc3Cl)c2=O)cc1OC` was 5.76% (inactive); that for `CCOC(=O)c1oc2ccccc2c1NC(=O)c1cccs1` was -1.76% (inactive).
As to `O=C(CSc1ncn[nH]1)NCc1ccc2c(c1)OCO2`, the inhibition under setting [1] was 2.87% (inactive).
Take `CN(C)c1ccc(C(CC(=O)O)C(=O)O)cc1` (stereo not given): the inhibition under setting [1] is 2.46% (inactive).
Take `N#Cc1c(-c2ccc(F)cc2)nc(-c2ccccc2)[nH]c1=O`: the inhibition under setting [1] was 6% (inactive).
On the same count and under the same terms, the result for `COc1ccc(C)cc1NC(=O)C(OC(=O)c1cccc(S(=O)(=O)N(C)c2ccccc2)c1)c1ccccc1` (stereo not given) reads 2.04% (inactive).
Consider `CNC(=S)N1CCN(c2ccccn2)CC1`, for which, under setting [1], the inhibition is 8.2% (inactive).
With `C=CCn1c(P(C)(=O)O)nc2ccccc21`, the inhibition under setting [1] was -2% (inactive) and 0.03% (inactive).
For `Cc1ccc(CN2CCN(Cc3ccc4ncccc4c3)CC2CCO)cc1` (stereo not given), under setting [1], the inhibition was 4.14% (inactive).
The same measure, in the same setting: the value for `CCCCNC(=O)Nc1c(C)cc(SC#N)cc1C` was -9.26% (inactive).
On to `O=C(Nc1nc(-c2ccncc2)cs1)C1COc2ccccc2O1` (stereo not given), for which the inhibition runs as follows: (arbovirus infection cell-based antiviral screen; at 10 µM; stronger effect = higher value) -2.24% (inactive); (arbovirus infection cell-based antiviral screen; measured here: 10K subset replicate screen; at 10 µM; stronger effect = higher value) 4.95%.
As to `O=C(Nc1nnc(SCc2c(Cl)cccc2Cl)s1)C1CCCO1` (stereo not given), the inhibition under setting [1] is -0.49% (inactive).
On to `O=C(Nc1nnc(SCc2ccc(Cl)cc2Cl)s1)C1COc2ccccc2O1` (stereo not given), for which the inhibition under setting [1] was 30.9% (active).
On to `CC(=O)Nc1ccc(OCCC[n+]2cccc(C(=O)[O-])c2)cc1`, for which the inhibition under setting [1] was 1.68% (inactive).
On the same count and under the same terms, the result for `CCN(c1ccc(NC(=O)COC(=O)CCc2nc3ccccc3n2-c2ccccc2)cc1)C(C)C` reads -15.1% (inactive); that for `Cc1c(Cl)cccc1NC(=O)Nc1ccc(C(=O)N2CCCC2)cc1`, -2.79% (inactive).
Still for that read-out and setting: the value for `NC1=NC(=O)C(Cc2cccc(Cl)c2Cl)S1` (stereo not given) was 9.95% (inactive).
For `O=C1N/C(=N\N=C\c2ccco2)SC1Cc1ccc(F)cc1` (stereo not given), the inhibition under setting [1] was 29.1% (inactive).
On to `O=C1NC(=Nc2ccc(Cl)cc2)SC1Cc1cccc(Cl)c1Cl` (stereo not given), for which the inhibition under setting [1] was 30.2% (active).
The same measure, in the same setting: the value for `Cc1ccc(C)n1NC(=O)c1ccc([N+](=O)[O-])cc1` was 0.14% (inactive).
Consider `CCOC(=O)c1c(Cc2ccc(Cl)cc2)c[nH]c1C`, for which the inhibition under setting [1] was -0.75% (inactive).
As to `COc1cccc2c(O)cc(=O)n(C)c12`, the inhibition under setting [1] is -3.62% (inactive).
Same read-out and setting: the value for `Cc1nc(CNS(=O)(=O)c2ccc(Oc3ccccc3)cc2)cs1` was 10.3% (inactive); that for `Cc1nc(CNS(=O)(=O)c2cccnc2)cs1` was 32.7% (active).
The same measure, in the same setting: the result for `Cc1ccc(S(=O)(=O)NCc2csc(C)n2)c(C)c1` reads 12.2% (inactive); that for `N#C/C(=C\c1ccc(N2CCOCC2)o1)C(=O)N1CCOCC1`, -2.38% (inactive).
As to `N#Cc1c(NC(=O)C2CC(Cl)=CCC2C(=O)O)sc2c1CCCCC2` (stereo not given), the inhibition under setting [1] is 31.9% (active).
Same read-out and setting: the value for `N#Cc1c(NC(=O)CCCl)sc2c1CCCCC2` was -2.94% (inactive); that for `N#Cc1c(NC(=O)C2CCCO2)sc2c1CCCCC2` (stereo not given) was 6.23% (inactive); that for `CC(=O)Nc1ccc(S(=O)(=O)NCC(=O)OCc2cc(=O)oc3ccc4ccccc4c23)cc1` was 2.02% (inactive).
The same measure, in the same setting: the result for `Cc1cc(C)n2nc(C(=O)N(C)C(c3ccccc3)c3ccccc3)nc2n1` reads 24.9% (inactive); that for `COc1cc(C(=O)NCc2ccc(-n3cccc3)cc2)cc(OC)c1OC`, 2.99% (inactive); that for `N#Cc1ccccc1Sc1ccccc1C(=O)OCC(=O)NC1CCCCC1`, 5.04% (inactive).
For `COC(=O)C1=C(NC(=O)C(C)(C)C)CCS1`, the inhibition under setting [1] is 2.37% (inactive).
In the case of `Cc1ccnc(NS(=O)(=O)c2ccc(NC(=O)c3ccc(S(=O)(=O)N(C)C)cc3)cc2)n1`, the inhibition under setting [1] was 14.3% (inactive).
On to `Cc1c(CCOC(=O)CC23CC4CC(CC(C)(C4)C2)C3)sc[n+]1Cc1ccc([N+](=O)[O-])cc1`, for which the inhibition under setting [1] was -19.1% (inactive).
In the case of `COC(=O)C1=C(C(=O)OC)C(c2cc([N+](=O)[O-])ccc2O)c2sc(=O)[nH]c2S1` (stereo not given), the inhibition under setting [1] was -2.76% (inactive).
`Cc1ccc(NC(=O)c2ccccn2)cc1S(=O)(=O)N1CCOCC1`: the inhibition under setting [1] is 20% (inactive).
Same read-out and setting: the result for `Cc1cccc(NC(=O)NC(=S)NC(=O)c2ccccc2)c1` reads 10.4% (inactive); that for `CCC(=O)NCc1cc(-c2nn(C)c(=O)c3ccccc23)ccc1OC`, -10.6% (inactive).
Regarding `O=C(COC(=O)c1ccccc1F)Nc1cc(S(=O)(=O)N2CCOCC2)ccc1N1CCCC1`, the inhibition under setting [1] was 3.02% (inactive).
